Data as given in the OligoGym collection.

Target: FBXL3
Experiment: pooled miR-30 sensor sort-seq; sequence = guide strand
Conditions: shRNA
Note: reference of the scale not given here.

Sequence	sensor-assay potency score (higher = more potent)
TTTAATAATCTGTTTGATCAGC	-0.685
TACTGGAGTATCATCTATCTTA	-0.0234
TACTTGGAGAATAATGTCCTGA	0.112
TATCACAAGCTGCTTCAGCTGA	-0.251
TTAATTATAATACATTTGCTTG	-1.08
TTGCACACACTACTAGTTCAAC	-1.05
TTCCTTGCTGCTGTCCACCTTG	-0.442
TAACTCTTCATCAAGTGGCCGT	-0.249
TATGGAAGTGTGTCTGTCCAGG	-0.66
TTGCTTGAAATTAAGGTGCTAT	0.353

Target: FBXO25
Experiment: as above
Conditions: shRNA

Sequence	sensor-assay potency score (higher = more potent)
TGTGTCTCCGTACTGCTCCTTC	-0.185
TTTTTTTCGATGCATATTCATG	-0.983
TTGACCACATAATTGAACCTTC	0.213
TTCACTTGCTTAGTCATCTGAA	0.836
TCTGTCTTAATCCAACTCCATC	-1.72
TTCACTAAGCATATACAACGTG	-0.104
TCACTAAGCATATACAACGTGG	-0.518
TAGGTCTTGCAGAAGATCTTTG	-0.731
TAATCCAACTCCATCCAGGAGA	-0.761
TATTGAATATTTCTCCATCTTC	-0.493
ATATCTTGAATTGCACTTGAGA	-0.85
TCTTAATCCAACTCCATCCAGG	-0.487

Target: FBXO27
Experiment: as above
Conditions: shRNA

Sequence	sensor-assay potency score (higher = more potent)
TTATCTAGAACAGTCTGGTTGG	0.434
TGTTGCACCATCCACTTTCGGA	-0.815
TTTAACGTAGACTTTCAGCTGC	0.647
TTACAGGTCCTTGAGGATCAGG	-1.43
TTTTTTAACGTAGACTTTCAGC	-0.574
TGATATATTATTCTTACTGTTT	-0.893
TTTATCTAGAACAGTCTGGTTG	0.00929
TTTTCCTCCACCACCCAGCCGT	-0.662
AATTTATCTAGAACAGTCTGGT	0.248
TTTTTTTTTAACGTAGACTTTC	-0.903
TCTGGTAGTTTCTAGAACCTGA	0.603
TTGATGTTGGAGAACACGTGGG	-0.501

Target: FBXO43
Experiment: as above
Conditions: shRNA

Sequence	sensor-assay potency score (higher = more potent)
TAATTCTGTTAAGATGTCCAGT	-0.342
TTTGACTGCATGAAGTCACTTC	0.521
TTGAACAACAATTTCACGCCAA	0.6
TTATCTATATTATCAAAGCTAC	-0.969
TAACAGAAGAGCTTGCTAGAGG	-0.36
TAGGCTACAATCATCTTTGGAA	0.408
